Source: ChEMBL document CHEMBL4513216, “Probing the Open Global Health Chemical Diversity Library for Multistage-Active Starting Points for Next-Generation Antimalarials” (ACS Infect Dis, 2020)
Among all 69,000 compounds or so, about 8,600 (12%) showed an effect of 50% or more. This is one part of a sample in which strong results are shown more often than they occur.

These molecules were tested on Plasmodium berghei (assay: Screen against P. berghei liver stage (PbLuc), transformed with Luciferase, at 10uM). Conditions: tested at 10 uM.
Type: functional, HepG2

SMILES	INHIBITION [%]
Cc1ccc(N2CCN(C(=O)[C@@H]3CCC(=O)N3)CC2=O)cc1	4.95
COc1ccc(N2CCN(Cc3nc(CSC)no3)C(C)C2=O)cc1 (stereo not given)	-0.55
c1ccc2sc(N3CCCC(Cn4cncn4)C3)nc2c1 (stereo not given)	54.5
Cc1nc(Nc2nnc(C)s2)cc(C2CCCN2)n1 (stereo not given)	-24.595
Cc1ccccc1CC(C)(C)NC(=O)c1cccc(OCC(N)=O)c1	36.3
CS(=O)(=O)NC[C@]12COC[C@H]1CN(C(=O)C1CCCCC1)C2	13.6
Cc1oncc1C(=O)N1CC[C@H]2[C@@H]1CCC(=O)N2CC1CC1	55.4
O=C(NCC1CCN(Cc2cc3ccccc3[nH]2)C1)C1CCCCC1 (stereo not given)	54.1
CC(C)N(C)Cc1cn2c(n1)CN(Cc1ccsc1)CC2	-14.9
CC(C)OCCCNC(=O)CS(=O)(=O)Cc1ccc(Cl)cc1	9.64
CC(C)(C)C(=O)Nc1cnn(-c2ccccc2S(C)(=O)=O)c1	-0.125
Cc1cnc(C(=O)N2C[C@H]3CN(Cc4nccs4)C[C@H]3C2)cn1	81.5
CCOC(=O)c1sc(NC(=O)CN2C(=O)CCC2=O)c(C#N)c1C	32.2
CC(=O)N1C[C@H]2CC[C@@H](C1)N(Cc1ccc(Cn3cccn3)cc1)C2	4.59
CC(C)(C)n1ncc(NCCc2ccccc2C(F)(F)F)c(Cl)c1=O	76.6
COc1cc(C(=O)N(Cc2cnn(C)c2)C(C)C)ccc1OC(C)C	27.8
Cc1cncc(C(=O)N2CC[C@@H]3[C@H]2CCC(=O)N3CCN(C)C)c1	29
CCN(CC)CCn1c(=O)oc2ccccc21	-5.1
CCN(CC)c1ccc2ccc(C(=O)N3CCCCO3)cn12	68.9
CCn1ccnc1CN1CCC(CCC(=O)Nc2ccccc2Cl)CC1	71.8
Cc1cnc(C(=O)N2CC[C@@H]3CN(c4ncccn4)CCO[C@@H]3C2)cn1	56.7
CS(=O)(=O)NC[C@]12COC[C@H]1CN(C(=O)C1CC(F)(F)C1)C2	57.5
O=C(CN1CCN(CC(O)C2CC2)CC1)NCc1ccccc1Cl (stereo not given)	17.6
CC(C)(C)CN[C@@H]1CO[C@H](CNC(=O)c2cccs2)[C@H]1O	-7.29
O=C(CN1CCCCC1=O)N1CCC2(CC1)[C@H](O)C[C@@H]2O	44
Cc1cc(-c2ccccc2C(=O)O)nc(C2CCCN(C)C2)n1 (stereo not given)	30.8
O=C(c1cccs1)N1CCOCC2(C1)CN(c1ccccc1)C(=O)CO2 (stereo not given)	-8.28

SMILES	INHIBITION [%]
CN(Cc1nnc(C2CC2)n1C)C1CCN(Cc2ccccc2F)C1 (stereo not given)	-3.19
O=C(c1cnccn1)N1C[C@@H](OCc2cccnc2)[C@H]2OCCC[C@H]21	14.6
Cn1cccc1C(=O)NC(C)(C(N)=O)c1cccc(C(F)(F)F)c1 (stereo not given)	61.1
Cc1cccc(C2(CNC(=O)CCN3C(=O)CCC3=O)CCCC2)c1	36.4
FC(F)(F)c1ccnc(N2C[C@H]3CCN(c4cccnc4)C[C@H]3C2)n1	5.96
CCn1nc2c(cc1=O)CN(c1nc3ccccc3s1)CC2	37.7
O=C(CCN1CCOC1=O)Nc1cnn(-c2ccccc2Cl)c1	13.3
COc1cc(CNC2CCc3nc(C)nn3C2)cc2c1OCO2 (stereo not given)	-43.6
COc1ncc(CN(CCN(C)C)Cc2ccc(C)s2)cn1	63.8
COCc1nc(N(C)C)ncc1C(=O)Nc1cc(C)cc(C)c1	35
Cc1cn(CC(=O)Nc2cc(C(C)(C)C)nn2C)cn1	16.9
O=C(NCC1CCS(=O)(=O)C1)c1cccc(CN2CCCC2)c1 (stereo not given)	24.7
CC(O)CN1CCN(C(=O)c2ccc(Br)o2)CC1 (stereo not given)	16.2
Cc1nc(COCc2cnc3n2CCN(C(=O)C2CC2)C3C)cs1 (stereo not given)	33
CN(CC(=O)N(C)C1CCCCC1)Cc1nc2ccccc2c(=O)[nH]1	44.7
Cc1cc(C(=O)N2CCOCC2c2nc(C)c[nH]2)nc(O)n1 (stereo not given)	27.75
CCNC(=O)[C@@H]1C[C@H](N)CN1Cc1ccc(-c2ccccc2C#N)o1	47.1
COCC(=O)N1C[C@H]2CNC[C@@]2(C(=O)NCc2c(C)noc2C)C1	-31.9
O=C(NCC1CC2(CO1)CN(Cc1cccs1)C2)C1CCC1 (stereo not given)	27.6
CCc1nc(Cn2c(=O)n(C)c3ccccc32)no1	45.2
CCOc1ccccc1CN(C)C(C)c1nc(-c2cccnc2)no1 (stereo not given)	24.2
CCN1CCN(C(=O)COCc2cccc(OC)c2)CC1	-28.675
O=C(Cc1ccc(O)c(Cl)c1)N1CCCCC1CCn1cccn1 (stereo not given)	60.1
Cc1ccc(CNC(=O)Cn2c(=O)c3cccnc3n2C)cc1F	47.2
CCn1c(=O)n(CC)c2cc(S(N)(=O)=O)ccc21	29.1
CCn1ncc2c1CCCC2NCc1cccc2c1OCCCO2 (stereo not given)	40
CCOc1ccc(C(=O)N2C[C@@H]3CC[C@H]2CN(C(=O)C2CCC2)C3)cc1	30.3

SMILES	INHIBITION [%]
CC[C@@H]1N(CC2CCOCC2)CCC[C@]12CCC(=O)N2	49.7
CC(C)N1CC(NC(=O)c2ccc(Cl)s2)CC1=O (stereo not given)	83.8
COC(=O)CC(c1cccs1)c1oc(C)cc(=O)c1O (stereo not given)	27.5
CSc1nc(N)c2c(n1)N=C1COC(=O)C1C2c1cccc(O)c1 (stereo not given)	25.1
O=C(N1CCOCC1)[C@@]12CCO[C@@H]1CCN(CC1CCCC1)C2	53.4
c1cnc(NCc2cncc3c2CCN(Cc2cccnc2)C3)nc1	12.4
CCCc1nc(NC2(COC)CCCC2)c2cnn(C)c2n1	22.6
Cc1ccsc1C(=O)N1Cc2ccccc2C2(CCN(C)CC2)C1	53.5
CCc1nc(NS(=O)(=O)c2cccc(F)c2C)no1	39.7
Cc1noc([C@@H]2C[C@H]3OCC[C@H]3N(S(=O)(=O)c3ccccc3)C2)n1	-5.08
COC(=O)C(CNC(=O)Nc1nncs1)Cc1ccc(F)cc1 (stereo not given)	37.6
CN1CC(=O)N(c2ccccc2)CC12CCN(Cc1cccnc1)C2 (stereo not given)	8.47
CCCS(=O)(=O)N1CCC2(CC1)CC(=O)N(Cc1cc(F)cc(F)c1)C2	17.1
Cc1nc(CN(C)C(=O)NC(C)c2ccc3c(c2)OCCO3)cs1 (stereo not given)	31.2
CC1(C)O[C@@](C)([C@H]2CC3(CCN(c4ncccn4)CC3)CO2)CC[C@@H]1O	32.7
c1ccc(-n2ccc(CN3CCCC3Cn3cncn3)n2)cc1 (stereo not given)	9.64
CCOc1ccc2[nH]c(=O)c(CN3CCC(n4cnnc4)CC3)cc2c1	43.4
Cc1ccc(NC(=O)CNc2ccccc2C(N)=O)c(C)c1	39.1
OC1(CN2CCCC2)CCCN(Cc2ccc(F)cc2Cl)C1 (stereo not given)	13.7
CCOC(=O)C1(O)CCN(C(=O)Nc2cccc(CC)c2)CC1	-41.8
CNC(=O)c1cn[nH]c1C1CCCN1C(=O)c1ccccn1 (stereo not given)	-20.6
COc1ccc(F)c(F)c1C(=O)N1C[C@@H](CN(C)CCO)[C@@H](CO)C1	-1.38
COc1cc(Cl)cc(C(=O)N2CCC3(CC2)CNC(=O)C3)c1	13.7
Cc1cccc(C(=O)N2CCN(S(C)(=O)=O)[C@@H](C)C2)c1Cl	22.6
O=C(Cn1cc(C(=O)O)cn1)Nc1c(Cl)cccc1Cl	22.6
O=C1NC2(CCCN(C(=O)CCn3cncn3)C2)Oc2ccccc21 (stereo not given)	-5.279
CCOC(=O)C1(CCOC)CCCN(Cc2nccn2CC)C1 (stereo not given)	62.2

SMILES	INHIBITION [%]
CCCc1cncnc1N1CCC(NCc2ccncc2)CC1	49.1
Cc1cc2n(n1)CC(CNC1CCN(Cc3ccccc3C)CC1)CN2 (stereo not given)	16.6
N#Cc1ccccc1CN1CCC(c2nccn2CC(N)=O)CC1	-15.3
Cc1nc2ccccc2n1Cc1cc(C(=O)N(C)C2CCOCC2)no1	37.3
CCCS(=O)(=O)N1CCC(NC(=O)c2cc(CC)c(C)s2)CC1	2.91
Cn1ccnc1CN1CCCC1CCc1ccccc1 (stereo not given)	-67.9
CNC(=O)C(C)(C)N1CCC[C@H]1C(=O)NCCN1CCCC1	-84.9
CC(=O)CCCC(=O)N(Cc1ccsc1)CC(C)C	35
CCc1noc(C(C)N(C)CC(=O)Nc2ccc(Br)cc2C)n1 (stereo not given)	74
CCOCC1CN(C(=O)c2cnoc2C)Cc2cn(CC3CC3)nc21 (stereo not given)	-50.8
CCN1CCC2(CN(C(=O)N(C)C)CC23CCN(CC2CC2)CC3)C1=O (stereo not given)	-38.1
O=C(c1ccco1)N1C[C@H]2CCCN(Cc3ccc(F)cc3)[C@H]2C1	29.4
CC(C(=O)O)n1nc(C(F)(F)F)c(Br)c1C1CC1 (stereo not given)	38.3
CC(C)(C)c1nnc(CN(Cc2cccs2)CC2CCCO2)o1 (stereo not given)	44
CC1COCCN1C(=O)Cc1cc(Cl)c2c(c1)OCCCO2 (stereo not given)	0.348
Cc1nc(-c2cn(CCN)nn2)n(-c2ccc(C(F)(F)F)cc2)n1	76.8
CCN1CC(C(=O)NCc2nn(CC)c3ccccc23)CCC1=O (stereo not given)	65
CC(NC(=O)c1ccc(C#N)cn1)C1(N2CCOCC2)CCCC1 (stereo not given)	37.1
CCCN(CC)c1ccc(C(=O)N2CCCC2c2cnn(C)c2)cn1 (stereo not given)	22.3
O=C(c1ccc(O)cn1)N1CCOC(c2ccc(Cl)c(Cl)c2)C1 (stereo not given)	-19.2
c1csc(N2[C@H](Cn3cncn3)C[C@@H]3CNCC[C@@H]32)n1	-86.4
CC(CS(C)(=O)=O)NC(=O)N1CC2(CCCC2)c2ccccc21 (stereo not given)	-16.1
CC(Cn1cccn1)Nc1cnc2ccccc2n1 (stereo not given)	24.2
O=C(O)c1nnn(-c2cc(F)cc(F)c2)c1-c1ccncc1	16.8
